Calls of active or inactive are those of the source. No rule for the calls is given here.

This assay in a line: Immunofluorescence assay for phosphorylation of ATM-targeted proteins for Identifying a Potential Treatment of Ataxia-Telangiectasia: SAR for Probe. The conditions noted are these: F2111 A-T fibroblasts, KAP-1 pS824 immunofluorescence, NCS. The source says:
NIH Chemical Genomics Center [NCGC] NIH Molecular Libraries Probe Centers Network [MLPCN] MLPCN Grant: MH089030-01 Assay Submitter (PI): Wei Zheng and Yosef Shiloh Ataxia-telangiectasia (A-T) is a devastating and progressive disease for which, there is no cure. Although A-T is a multisystem disease, it is stereotyped characterized by its neurological symptoms such as truncal ataxia, due to cerebellar cortical degeneration of the Purkinje and granule cells. Other symptoms of A-T are telangiectasias (dilated blood vessels), primary immunodeficiency, marked sensitivity to ionizing radiation (IR), chromosomal instability and predisposition to cancer. The underlying genetic cause of A-T is null mutations in the ATM (A-T mutated) gene. ATM is a nuclear serine/threonine kinase that functions as a master regulator of the cellular responses to double strand breaks (DSBs) in the DNA. Upon activation by DSBs, ATM phosphorylates a plethora of downstream targets, including KAP-1 on […]. KAP-1 phosphorylation occurs shortly in response to DSBs and mediates global chromatin relaxation, which facilitates DSB repair. To screen for small molecules that will compensate for the loss of ATM in cells derived from A-T patients, we monitored KAP-1 phosphorylation as a readout for ATM-like activity using an AlphaLISA assay. […]
`CC(=O)c1c(O)c(C)c(O)c(Cc2c(O)c3c(c(C(=O)/C=C/c4ccccc4)c2O)OC(C)(C)C=C3)c1O`: the Potency is 10 µM (active).
